The list is not random: actives were taken first. Their share in the collection is about 5.7%.
PI5P4Ka inh – qHTS for Inhibitors of phosphatidylinositol 5-phosphate 4-kinase (PI5P4K). Phosphatidylinositol 5-phosphate 4-kinase type-2 alpha (Homo sapiens), P48426. max response, %. PI5P4Kalpha enzyme, ADP-Glo luminescence, 60 min; stronger effect = lower value. 1.2% of 330,000 active; active = max response of -50% or lower; inconclusive = between -30% and -50%; inactive = -30% or higher; also: value at the top dose of about 77 µM; % is scaled to controls: 0 for no effect and ±100 for the full control effect
Target sequence (P48426 whole entry, looked up): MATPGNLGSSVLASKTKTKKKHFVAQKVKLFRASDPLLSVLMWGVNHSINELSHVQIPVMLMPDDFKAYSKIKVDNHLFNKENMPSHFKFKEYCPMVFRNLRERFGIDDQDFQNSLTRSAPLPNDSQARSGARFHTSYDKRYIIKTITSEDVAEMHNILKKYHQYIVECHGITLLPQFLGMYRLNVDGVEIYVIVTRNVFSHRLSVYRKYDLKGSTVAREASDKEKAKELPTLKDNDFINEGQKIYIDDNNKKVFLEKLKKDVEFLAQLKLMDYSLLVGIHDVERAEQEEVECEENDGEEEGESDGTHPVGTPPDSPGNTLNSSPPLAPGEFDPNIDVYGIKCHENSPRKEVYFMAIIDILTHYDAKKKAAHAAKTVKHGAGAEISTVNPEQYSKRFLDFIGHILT
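Single end-point luminescence (ADP-Glo) quantified ADP from PI5P4Kalpha turnover; ATP 5 microM final, 1 h at RT, 0.1% CHAPS and 0.28 mM EGTA in HEPES pH 7.4.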
JMJD2A Tudor – qHTS Assay for Inhibitors of JMJD2A-Tudor Domain | Potency, µM (series often up to 114 µM), for the others: at the top dose activity change, negative = inhibition, hits mostly inhibitors | 4.4% of 390,000 active | Lysine-specific demethylase 4A (Homo sapiens), O75164 | AlphaScreen JMJD2A-Tudor / H3K4me3 peptide binding; also: potency is read from the fitted curve at half-maximal effect; % is scaled to controls: 0 for no effect and ±100 for the full control effect; nearly all actives have a fitted effect of over 50% in size
JMJD2E inh – qHTS Assay for Inhibitors of Human Jumonji Domain Containing 2E (JMJD2E) | JMJD2E catalytic domain, FDH-coupled NADH fluorescence (FDH is formaldehyde dehydrogenase) | Potency, µM (top dose mostly 57.1 µM), for inactives: at the top dose activity change, negative = inhibition, most hits filed as inhibitors | 1.6% of 230,000 active | Lysine-specific demethylase 4E (Homo sapiens), B2RXH2; active = well fitted inhibition curve with a large enough effect, not every such curve was filed as active; inconclusive = small, poorly fitted or top-dose-only effect, or another doubt; inactive = no such curve, though single readings can be large or run the other way;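 also: potency is read from the fitted curve at half-maximal effect; 0% = wells with enzyme and -100% = buffer wells without enzyme; nearly all actives have a fitted effect of over 50% in size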
L3MBTL1 block – qHTS Assay for the Inhibitors of L3MBTL1; Lethal(3)malignant brain tumor-like protein 1 (Homo sapiens), Q9Y468; Potency, µM (doses to about 57.1 µM), for inactives: at the top dose activity, negative = inhibition, most hits filed as inhibitors; AlphaScreen L3MBTL1–H3K9me1 peptide binding; AID 485360, 2010; 0.66% of 230,000 active; also: potency is read from the fitted curve at half-maximal effect; % is scaled to controls: 0 for no effect and ±100 for the full control effect; nearly all actives have a fitted effect of over 60% in size
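Displacement of a biotinylated histone H3(1-15) peptide monomethylated at Lys9 (75 nM) from L3MBTL1 (50 nM) was measured by AlphaScreen after a 30 min room-temperature compound incubation; cefsulodin titration served as intraplate control.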
HP1b binding inh – HTS for Inhibitors of HP1-beta Chromodomain Interactions with Methylated Histone Tails; AlphaScreen HP1-beta / biotin-H3K9me3 peptide binding; Potency, µM (titrated, usually from 114 µM), inactives show at the highest dose activity change, negative = inhibition, hits mostly inhibitors; 0.56% of 390,000 active; AID 540317, 2011; also: potency is read from the fitted curve at half-maximal effect; nearly all actives have a fitted effect of over 70% in size
Target sequence (P83916 whole entry, looked up): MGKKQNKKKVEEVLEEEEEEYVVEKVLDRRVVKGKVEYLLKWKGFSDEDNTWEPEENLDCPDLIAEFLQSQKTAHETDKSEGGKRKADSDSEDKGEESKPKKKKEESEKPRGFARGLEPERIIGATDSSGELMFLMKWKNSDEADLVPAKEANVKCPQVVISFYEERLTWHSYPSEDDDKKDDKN
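AlphaScreen: HP1-beta (50 nM) preformed 30 min with biotin-H3(1-18)K9me3 peptide (50 nM) in PBS pH 7.4, 0.01% Tween-20. Compound added for 30 min at RT, then streptavidin donor/nickel chelate acceptor beads (10 ug/mL) for 30 min.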
BAZ2B inh – qHTS Assay for Inhibitors of BAZ2B | Potency, µM (top dose mostly 114 µM), for the others: at the highest dose activity change, negative = inhibition, hits mostly inhibitors | 4.4% of 360,000 active | AlphaScreen BAZ2B-H3K14Ac peptide displacement | Bromodomain adjacent to zinc finger domain protein 2B (Homo sapiens), Q9UIF8; also: potency is read from the fitted curve at half-maximal effect; % is scaled to controls: 0 for no effect and ±100 for the full control effect; nearly all actives have a fitted effect of over 60% in size
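Complex of BAZ2B and biotin-H3K14Ac (50 nM apiece) forms over 30 min at RT, then faces library compounds up to 110 uM for another 30 min; AlphaScreen beads added, 20 min dark incubation, luminescence read.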
Starred values were filed as active, the others as inactive; u = inconclusive; x = no result given; [ ] = another dose, or the depositor's remark. Unless noted, calls follow the shape of the dose curve; as a rule, active = well fitted inhibition curve with a large enough effect; inconclusive = small, poorly fitted or top-dose-only effect; inactive = no such curve, though single readings can be large or run the other way.

SMILES	PI5P4Ka inh	JMJD2A Tudor	JMJD2E inh	L3MBTL1 block	HP1b binding inh	BAZ2B inh
COc1ccc(NC(=S)N(Cc2ccc(N(C)C)cc2)Cc2ccco2)cc1	8	50µM*	2%	u	u	32µM*
C/C(C/C(C)=C1/SC(=S)NC1=O)=C1\SC(=S)NC1=O	-105*	u	10%	x	u	-16%
CCOc1cc(/C=N/O)ccc1OCc1ccc([N+](=O)[O-])cc1	-11	-35%[57.1 µM]	3%	0%	u	-33%
COc1cccc(C(=O)Oc2ccc(/C=N/Nc3ccc(C(=O)O)cc3)cc2OC)c1	4	u	x	-22%	-6%	50µM*
N#Cc1nc(-c2ccco2)oc1N1CCN(c2ccccc2)CC1	-1	u	u	u	u	13µM*
CCCCCc1cc(=O)oc2c(C(CCN3CCCC3)c3ccc4c(c3)OCO4)c(OC)cc(OC)c12 (centres undefined)	x	50µM*	x	x	-34%	x
COc1ccc2nc(N3C(=O)C(O)=C(C(=O)c4ccco4)C3c3ccccc3OC)sc2c1 (centres undefined)	-5	-2%	x	x	30%	u
CCC1CCCCN1CCCNC(=O)C1CCN(c2nnc(-n3cccc3)s2)CC1 (centres undefined)	1	-21%	x	x	27%	-19%
Cn1ccc2cc(S(=O)(=O)N3CCCC(C(=O)NCc4ccc(F)cc4)C3)ccc21 (centres undefined)	x	-18%	x	x	10%[57 µM]	-2%
COc1cc(/C=C2/C(=N)N3N=C(CC(=O)N4CCOCC4)SC3=NC2=O)ccc1OC(C)c1ccccc1 (centres undefined)	-9	-29%	x	x	10%	-21%
Cc1ccc(/C=N\NC(=O)Cn2c(C)nc3ccccc32)o1	1	-9%[57.1 µM]	3%	-4%	-1%	1%
CCc1ccc(CNC(=O)C2CCCN(c3nnc(C)c4c(C)n(-c5ccccc5)nc34)C2)cc1 (centres undefined)	-4	u	x	x	43%	79µM*
COc1ccc(NC(=O)CCS(=O)(=O)c2ccc3c(c2)oc(=O)n3C)cc1	-28	-30%	x	x	14%	50µM*
O=C1c2ccccc2C(=O)c2c1oc(C(F)(F)F)c2C(=O)c1ccccc1	-3	u	10%	8%	u	7.1µM*
O=C(O)C1CCCCC1C(=O)Nc1cccc(Br)c1 (centres undefined)	u	25µM*	x	13µM*	25µM*	u
CC(=O)Nc1ccc(Nc2nc(-c3c(C)nc4ccccn34)cs2)cc1	-12	79µM*	x	x	34%	x
COc1ccc(N2CSC3=C(C#N)C(c4cc(OC)ccc4OC)CC(=O)N3C2)c(OC)c1 (centres undefined)	-85*	22µM*	-22%	-16%	16µM*	45µM*
O=S(=O)(Nc1ccc(NS(=O)(=O)c2ccccc2)c2ccccc12)c1ccccc1	0	x	x	x	x	x
CC(C)(C)c1nc2ccccc2[nH]1	-13	79µM*	1%	x	-4%	-8%
Cc1cc(C)c(C)c(OCCCCN2CCCCC2)c1	1	-21%	x	49%	53%	18%
O=C1C=CC2=C3c4cc(O)c(O)cc4C[C@@]3(O)COC2=C1	x	x	16µM*	x	x	x
CC(=NNC(=S)Nc1ccccc1Cl)c1ccccn1	23	56µM*	x	x	-32%	x
COc1cc(/C=C2\SC(=S)N(CCC(=O)Nc3ccc(O)cc3)C2=O)cc(OC)c1OC	-8	22µM*	x	x	-4%	0%
CC[n+]1c(/C=C/c2ccc(OC)c(OC)c2)ccc2ccccc21	-4	u	x	8%	13%	u
CC(C)C[C@H](NC(=O)OC(C)(C)C)C(=O)NCC1CCC(C(=O)N[C@@H](Cc2ccccc2)C(=O)O)CC1 (some centres undefined)	5	-9%	x	x	35%	-2%
SMILES	PI5P4Ka inh	JMJD2A Tudor	JMJD2E inh	L3MBTL1 block	HP1b binding inh	BAZ2B inh
CC(C)(C)OC(=O)NCCCC[C@H](NC(=O)c1[nH]cnc1C(=O)Nc1ccccc1)C(=O)OC(C)(C)C	12	-30%	-1%	x	20%	11%
CN(C)CCNC(=O)c1cccc2nc3cccc(F)c3nc12	3	-11%	x	x	19%	x
COc1cc(C)ccc1OCCn1c(-c2ccc(Cl)cc2)nc2ccccc2c1=O	x	5%	x	x	38%	-12%
Cc1ccn2c(Nc3ccc4c(c3)OCO4)c(-c3ccc(C)o3)nc2c1	x	u	x	x	18%	-35%
S=c1nc(C23CC4CC(CC(C4)C2)C3)[nH][nH]1	-16	3.5µM*	-24%	4%	-31%	-6%
COc1ccc2c(c1)c(C(O)CN1CCC(Cc3ccccc3)CC1)c(C)n2C (centres undefined)	1	28µM*	6%	u	u	35µM*
C[n+]1cccc(/C=N/NC(=O)CC23CC4CC(CC(C4)C2)C3)c1	-11	-7%	6%	x	22%	u
CCOc1ccc(NC(=O)CCN2CCN(S(=O)(=O)c3cc(Cl)ccc3OC)CC2)cc1	8	-13%	5%	-7%	27%	0%
CN(C)c1ccc(P(=O)(OC2CCCCC2)C(O)c2ccncc2)cc1 (centres undefined)	-1	8%[57.1 µM]	22µM*	2%	22%	-7%
Cc1occc1-c1nnc(SCC(=O)c2ccc(Cl)cc2)n1C	-16	71µM*	-5%	x	-20%	u
COc1ccc(C2c3c(-c4ccccc4O)n[nH]c3C(=O)N2Cc2ccco2)cc1OC (centres undefined)	0	u	-8%	u	-24%	56µM*
CCOC(=O)c1cc(S(=O)(=O)N2CCN(c3cc(C)ccc3C)CC2)[nH]n1	x	-33%	x	x	-4%[57 µM]	50µM*
C[C@@H]1CN([C@@H](C)CO)S(=O)(=O)c2ccc(-c3ccc(C#N)cc3)cc2O[C@@H]1CN(C)Cc1ccccn1	-1	x	x	x	x	x
COCCNC(=O)C1(C)CCCN(Cc2cc(-c3ccccc3)nn2C)C1 (centres undefined)	-1	x	x	x	x	x
CCCNC(=S)NCCN1CCCCC1	0	40µM*	u	3%	-27%	u
COc1ccc(-n2c(SCC(=O)NC3CCCCC3)nc3c([nH]c4ccccc43)c2=O)cc1	x	2%	x	x	15%[57 µM]	2%
CCC(c1nnnn1CCc1ccccc1)N1CCN(C(=O)c2ccco2)CC1 (centres undefined)	4	-19%	-2%	-3%	24%	50µM*
COc1ccc(-c2cc3nc(N)cc(=O)n3[nH]2)cc1	x	-6%	x	x	31%	8%
Cn1cccc1/C=N/n1c(-c2ccc(C(C)(C)C)cc2)n[nH]c1=S	4	50µM*	5%	u	50µM*	45µM*
O=C(NCc1nnc2c(C(F)(F)F)cc(Cl)cn12)c1ccco1	-8	-10%	x	x	58%	4%
COC(=O)c1c(SC)nc2ccccc2c1OCc1ccc(C)cc1C	x	126%	x	x	123%	145%
O=C(Nc1ccc(N2CCOCC2)c(Cl)c1)c1ccc(Cl)cc1	-6	-29%	-2%	x	3%	-33%
Nc1cccc2nc3ccccc3cc12	0	0%	u	x	26%	7%

Screens deposited in PubChem BioAssay by National Center for Advancing Translational Sciences (NCATS).
